Results on 5 compounds are retold here after PubChem BioAssay.

Calls of active or inactive are those of the source.

In experiment [1] the test system is PRMT1 (protein arginine N-methyltransferase 1). The experiment in a line: small molecules binding arginine methyltransferase PRMT1 – biochemical, small-molecule microarray, 635 nm fluorescence, primary screen (AID 1088).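 Further: binding of Prmt1 protein to compounds spotted on small-molecule microarray slides.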 Particulars: higher = more signal.
Experiment [2] can be described thus: growth effects on S. cerevisiae YJM789 – YJM789 clinical isolate, OD600, 24 h, basal, primary screen (AID 1089).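 Further: growth of clinical yeast isolate S. cerevisiae YJM 789 seeded 1000 cells per well; test concentration not given here.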 Particulars: higher = more signal, called active from +8 up or from −8 down.
Experiment [3] in a line: S. pombe growth modifiers, basal conditions – strain 972, OD600, 24 h, no modulator, primary screen (AID 1090).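 Further: basal condition with compound alone and no growth modifier present; test concentration not given here.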 Particulars: S. pombe 972 growth, higher = more signal, called active from +8 up or from −8 down.
The nature of experiment [4]: budding yeast growth modifiers under rapamycin – strain BY4716, OD600, 96 h, primary screen (AID 1091). Further: test concentration not given here. Particulars: S. cerevisiae BY4716 + rapamycin, higher = more signal, called active from +8 up or from −8 down.
In experiment [5] the target is Torsin-1A-interacting protein 2 (Homo sapiens) (UniProt Q8NFQ8). The experiment in a line: small molecules binding lysate-expressed LULL1 – cell lysate, human LULL1 lysate, 635/667 nm fluorescence, primary screen (AID 1092).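 Further: probe is lysate of COS7 cells overexpressing human LULL1; score merges per-feature 667 nm fluorescence with signal-to-noise.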 To be noted: small-molecule microarray, hLULL1 lysate binding, 635 nm fluorescence; higher = more signal.
Chain of Torsin-1A-interacting protein 2 (Homo sapiens) (Q8NFQ8 whole entry, looked up): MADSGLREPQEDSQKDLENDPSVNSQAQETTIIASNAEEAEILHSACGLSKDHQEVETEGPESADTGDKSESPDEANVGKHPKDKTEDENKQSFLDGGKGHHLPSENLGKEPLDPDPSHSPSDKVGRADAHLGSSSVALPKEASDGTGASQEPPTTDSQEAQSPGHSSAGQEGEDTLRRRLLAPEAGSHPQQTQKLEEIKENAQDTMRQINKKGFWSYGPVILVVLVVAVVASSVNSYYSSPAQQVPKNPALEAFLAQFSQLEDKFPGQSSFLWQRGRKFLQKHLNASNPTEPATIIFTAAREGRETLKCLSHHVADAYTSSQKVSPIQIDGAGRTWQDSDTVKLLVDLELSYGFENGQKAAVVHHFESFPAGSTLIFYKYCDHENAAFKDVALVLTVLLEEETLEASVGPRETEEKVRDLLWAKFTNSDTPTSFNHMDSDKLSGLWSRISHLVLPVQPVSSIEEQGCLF
Experiment [6] in a line: optical density change of DRC41 E. coli – strain DRC41, OD650, 24 h, E. coli filamentation project, primary screen (AID 1093).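 Further: MC1000 strain lacking acrAB efflux and sulA so SOS filamentation is blocked; test concentration not given here.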 Particulars: E. coli DRC41 growth, higher = more signal, called active from +8 up or from −8 down.
Experiment [7] is described as follows: probe aLefty2 binding to arrayed compounds – biochemical, biotinylated probe, 635/667 nm fluorescence, primary screen (AID 1094).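 Further: score merges spot fluorescence near 667 nm with spot signal-to-noise ratio.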 Particulars: small-molecule microarray, higher = more signal.
For experiment [8], the system named is Noggin (protein binding on small-molecule microarray). The experiment in a line: small molecules binding Noggin protein – biochemical, 635/667 nm fluorescence, primary screen (AID 1095).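 Further: score merges 667 nm feature fluorescence with signal to noise over triplicate slides.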 To be noted: 635 nm fluorescence, higher = more signal.
In experiment [9] the target is Neurogenic locus notch homolog protein 3 (Homo sapiens) (UniProt Q9UM47). The experiment in a line: small molecules binding NOTCH3 protein – biochemical, 635/667 nm fluorescence, primary screen (AID 1096). To be noted: small-molecule microarray, 635 nm fluorescence, higher = more signal.
Chain of Neurogenic locus notch homolog protein 3 (Homo sapiens) (Q9UM47 whole entry, looked up): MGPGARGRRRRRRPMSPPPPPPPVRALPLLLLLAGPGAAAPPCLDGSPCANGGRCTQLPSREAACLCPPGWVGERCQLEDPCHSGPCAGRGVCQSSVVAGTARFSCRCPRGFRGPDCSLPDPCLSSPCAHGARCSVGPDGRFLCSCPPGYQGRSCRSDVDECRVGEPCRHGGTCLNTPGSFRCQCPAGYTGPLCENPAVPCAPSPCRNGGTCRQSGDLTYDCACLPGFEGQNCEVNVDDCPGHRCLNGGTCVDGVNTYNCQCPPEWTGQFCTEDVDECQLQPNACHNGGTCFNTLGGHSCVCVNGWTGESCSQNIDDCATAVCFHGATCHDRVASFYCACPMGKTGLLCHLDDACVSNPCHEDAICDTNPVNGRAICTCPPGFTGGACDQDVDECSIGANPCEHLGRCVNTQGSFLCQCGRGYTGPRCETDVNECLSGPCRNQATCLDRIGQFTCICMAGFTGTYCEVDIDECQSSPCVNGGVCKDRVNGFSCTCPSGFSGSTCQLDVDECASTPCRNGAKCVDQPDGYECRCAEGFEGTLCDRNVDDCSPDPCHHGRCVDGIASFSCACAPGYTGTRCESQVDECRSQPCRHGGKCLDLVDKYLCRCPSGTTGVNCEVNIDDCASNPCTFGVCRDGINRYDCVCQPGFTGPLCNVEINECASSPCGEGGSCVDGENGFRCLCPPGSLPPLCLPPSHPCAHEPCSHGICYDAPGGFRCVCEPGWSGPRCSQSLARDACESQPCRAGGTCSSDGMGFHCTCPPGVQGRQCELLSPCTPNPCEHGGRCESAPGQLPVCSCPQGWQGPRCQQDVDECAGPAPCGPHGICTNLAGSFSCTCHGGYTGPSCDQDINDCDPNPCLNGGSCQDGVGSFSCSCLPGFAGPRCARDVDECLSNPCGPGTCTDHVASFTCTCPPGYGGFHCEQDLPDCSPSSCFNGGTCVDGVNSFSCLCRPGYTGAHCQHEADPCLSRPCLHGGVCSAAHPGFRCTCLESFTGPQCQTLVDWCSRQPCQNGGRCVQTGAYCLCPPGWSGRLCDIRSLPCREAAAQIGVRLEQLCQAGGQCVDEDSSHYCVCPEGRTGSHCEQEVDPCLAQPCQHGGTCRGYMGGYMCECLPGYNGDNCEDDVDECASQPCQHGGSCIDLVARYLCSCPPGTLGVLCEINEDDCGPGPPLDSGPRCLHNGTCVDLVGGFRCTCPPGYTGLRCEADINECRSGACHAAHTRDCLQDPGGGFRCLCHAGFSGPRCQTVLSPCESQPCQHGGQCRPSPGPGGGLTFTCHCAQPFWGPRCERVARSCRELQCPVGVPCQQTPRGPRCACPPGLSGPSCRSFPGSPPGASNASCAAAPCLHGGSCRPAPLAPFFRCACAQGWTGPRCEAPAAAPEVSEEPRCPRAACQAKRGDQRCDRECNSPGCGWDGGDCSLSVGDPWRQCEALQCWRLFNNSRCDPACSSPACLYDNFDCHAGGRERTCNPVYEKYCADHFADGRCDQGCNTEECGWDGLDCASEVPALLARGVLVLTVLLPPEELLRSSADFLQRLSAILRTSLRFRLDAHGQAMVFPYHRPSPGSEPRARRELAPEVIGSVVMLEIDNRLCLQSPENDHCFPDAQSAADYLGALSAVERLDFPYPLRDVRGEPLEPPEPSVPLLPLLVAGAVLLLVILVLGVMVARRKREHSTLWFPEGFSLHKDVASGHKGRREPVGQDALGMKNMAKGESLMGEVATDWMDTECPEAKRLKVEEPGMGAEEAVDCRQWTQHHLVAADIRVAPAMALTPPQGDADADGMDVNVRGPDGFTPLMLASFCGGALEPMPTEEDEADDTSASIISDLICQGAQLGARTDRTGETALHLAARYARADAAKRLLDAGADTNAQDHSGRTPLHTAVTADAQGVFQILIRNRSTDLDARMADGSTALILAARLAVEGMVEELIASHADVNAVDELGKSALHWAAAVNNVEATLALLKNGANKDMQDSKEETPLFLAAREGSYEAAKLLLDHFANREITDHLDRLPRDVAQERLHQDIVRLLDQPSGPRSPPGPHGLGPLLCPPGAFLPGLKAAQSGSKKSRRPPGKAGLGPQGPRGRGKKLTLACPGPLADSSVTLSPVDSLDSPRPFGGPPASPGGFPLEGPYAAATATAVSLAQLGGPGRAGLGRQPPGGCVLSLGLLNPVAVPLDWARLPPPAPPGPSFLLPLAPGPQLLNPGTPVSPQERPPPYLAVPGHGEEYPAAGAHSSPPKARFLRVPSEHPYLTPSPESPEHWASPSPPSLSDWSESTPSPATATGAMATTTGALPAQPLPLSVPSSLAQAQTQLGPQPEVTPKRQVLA
Experiment [10] in a line: probe aEGFR binding to arrayed compounds – biochemical, biotinylated probe, 635/667 nm fluorescence, primary screen (AID 1097).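 Further: probe is a biotinylated anti-EGFR antibody binding compounds printed on slides; score combines fluorescence near 667 nm and signal to noise of each spot.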 Particulars: small-molecule microarray, higher = more signal.
For experiment [11], the system named is Plasmodium falciparum Sir2 (PF13_0152, Sir2A). The experiment in a line: Plasmodium falciparum Sir2A binding compounds – biochemical, small-molecule microarray, 635 nm fluorescence, primary screen (AID 1098).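 Further: score merges spot fluorescence intensity with its signal-to-noise ratio.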 To be noted: fluorescence 635 nm, higher = more signal.
Experiment [12] in a line: probe aDKK1 binding to arrayed compounds – biochemical, biotinylated probe, 635/667 nm fluorescence, primary screen (AID 1099).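 Further: score merges 667nm spot fluorescence with signal to noise across triplicate slides; reference of the scale not given here.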 To be noted: small-molecule microarray, higher = more signal.
A short description of experiment [13]: probe aCHRDL2 binding to arrayed compounds – biochemical, biotinylated probe, 635/667 nm fluorescence, primary screen (AID 1100). To be noted: small-molecule microarray, higher = more signal.
A short description of experiment [14]: change in splice reporter luminescence, either direction, cell-based, HEK293, spliceosome inhibition project, primary screen (AID 1101).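 Further: HEK293 cells carrying a splicing-competent luciferase reporter gene; test concentration not given here.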 To be noted: HEK293 splicing luciferase reporter, 24 h, higher = more signal, called active from +8 up or from −8 down. On the technique in general: A reporter such as luciferase makes a cellular process visible.
Experiment [15] addresses Fibroblast growth factor 10 (Homo sapiens) (UniProt O15520). The experiment in a line: compounds binding fibroblast growth factor 10 – biochemical, small-molecule microarray, 635 nm fluorescence, primary screen (AID 1102). Particulars: FGF10 binding, fluorescence 635 nm, higher = more signal.
Experiment [16] has as its system glycogen synthase kinase-3 (GSK3A per assay name; protocol says GSK3B). The experiment in a line: compounds binding glycogen synthase kinase-3 – biochemical, small-molecule microarray, 635 nm fluorescence, GSK3A, primary screen (AID 1103). Further: the record names both GSK3A and GSK3B. Particulars: fluorescence 635 nm, higher = more signal.
For experiment [17], the target named is Epidermal growth factor receptor (Homo sapiens) (UniProt P00533). The experiment in a line: compounds binding epidermal growth factor receptor – biochemical, small-molecule microarray, 635 nm fluorescence, primary screen (AID 1104).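 Further: score merges 667 nm emission intensity with spot signal to noise over triplicate slides.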 To be noted: EGFR binding, higher = more signal.
Chain of Epidermal growth factor receptor (Homo sapiens) (P00533 whole entry, looked up): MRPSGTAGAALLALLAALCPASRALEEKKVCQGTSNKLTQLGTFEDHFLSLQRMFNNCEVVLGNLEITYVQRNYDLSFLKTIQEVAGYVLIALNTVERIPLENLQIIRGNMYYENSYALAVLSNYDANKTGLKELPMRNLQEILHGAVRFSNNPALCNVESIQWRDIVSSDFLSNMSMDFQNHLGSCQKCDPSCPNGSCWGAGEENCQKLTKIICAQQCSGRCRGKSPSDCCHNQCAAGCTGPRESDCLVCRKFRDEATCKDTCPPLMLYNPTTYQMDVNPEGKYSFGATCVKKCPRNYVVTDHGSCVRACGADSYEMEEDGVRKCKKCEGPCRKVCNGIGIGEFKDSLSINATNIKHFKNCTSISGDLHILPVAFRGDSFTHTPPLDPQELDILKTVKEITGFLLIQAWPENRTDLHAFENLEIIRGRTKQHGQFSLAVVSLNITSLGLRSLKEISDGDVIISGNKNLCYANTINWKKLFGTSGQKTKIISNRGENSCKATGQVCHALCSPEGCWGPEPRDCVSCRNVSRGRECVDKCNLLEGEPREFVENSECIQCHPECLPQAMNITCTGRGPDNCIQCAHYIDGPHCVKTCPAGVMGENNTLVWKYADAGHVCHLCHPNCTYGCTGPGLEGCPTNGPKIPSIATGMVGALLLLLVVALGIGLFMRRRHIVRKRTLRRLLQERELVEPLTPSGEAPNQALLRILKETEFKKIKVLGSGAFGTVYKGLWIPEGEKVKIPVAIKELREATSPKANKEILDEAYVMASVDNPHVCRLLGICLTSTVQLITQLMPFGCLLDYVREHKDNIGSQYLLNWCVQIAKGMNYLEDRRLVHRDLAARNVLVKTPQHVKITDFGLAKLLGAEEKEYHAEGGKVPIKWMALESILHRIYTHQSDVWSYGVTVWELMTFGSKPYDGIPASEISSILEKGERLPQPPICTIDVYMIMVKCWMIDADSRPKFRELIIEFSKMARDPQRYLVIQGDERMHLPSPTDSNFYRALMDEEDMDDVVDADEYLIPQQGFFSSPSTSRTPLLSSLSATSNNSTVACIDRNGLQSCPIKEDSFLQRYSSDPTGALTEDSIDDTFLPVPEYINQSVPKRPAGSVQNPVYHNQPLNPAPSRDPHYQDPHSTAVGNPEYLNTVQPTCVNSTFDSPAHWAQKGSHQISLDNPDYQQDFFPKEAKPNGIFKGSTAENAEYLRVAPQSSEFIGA
The target of experiment [18] is Follistatin-related protein 3 (Homo sapiens) (UniProt O95633). The experiment in a line: compounds binding follistatin-related protein 3 – biochemical, small-molecule microarray, 635 nm fluorescence, primary screen (AID 1105).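 Further: score merges emission near 667 nm and signal to noise per printed spot across three slides.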 To be noted: FSTL3 binding, higher = more signal.
Chain of Follistatin-related protein 3 (Homo sapiens) (O95633 whole entry, looked up): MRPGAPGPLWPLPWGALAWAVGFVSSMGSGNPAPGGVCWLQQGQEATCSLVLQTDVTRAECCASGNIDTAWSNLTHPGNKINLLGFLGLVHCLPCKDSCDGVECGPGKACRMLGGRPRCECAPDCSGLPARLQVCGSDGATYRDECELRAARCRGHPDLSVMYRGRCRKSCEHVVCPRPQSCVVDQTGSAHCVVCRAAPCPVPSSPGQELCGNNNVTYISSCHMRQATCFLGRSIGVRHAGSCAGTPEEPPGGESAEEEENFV
For experiment [19], the target named is Dickkopf-related protein 1 (Homo sapiens) (UniProt O94907). The experiment in a line: small molecules binding DKK1 protein – biochemical, small-molecule microarray, 635 nm fluorescence scan, primary screen (AID 1106).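 Further: score merges emission near 667 nm with signal to noise over three replicate slides.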 Particulars: higher = more signal.
Chain of Dickkopf-related protein 1 (Homo sapiens) (O94907 whole entry, looked up): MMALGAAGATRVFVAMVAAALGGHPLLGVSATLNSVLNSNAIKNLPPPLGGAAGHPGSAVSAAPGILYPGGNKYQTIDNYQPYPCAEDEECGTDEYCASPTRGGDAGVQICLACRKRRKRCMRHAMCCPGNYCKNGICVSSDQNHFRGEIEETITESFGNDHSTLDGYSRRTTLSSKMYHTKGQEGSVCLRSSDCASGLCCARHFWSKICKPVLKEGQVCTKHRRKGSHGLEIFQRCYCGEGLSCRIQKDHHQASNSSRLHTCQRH
Experiment [20] concerns Inhibin beta A chain (activin A). The experiment in a line: small molecules binding activin A – biochemical, small-molecule microarray, 635 nm fluorescence scan, primary screen (AID 1107).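 Further: mouse activin A protein probed at 4.33 µg/mL on printed slides; score merges bound-protein fluorescence near 667 nm with spot signal-to-noise.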 Particulars: INHBA, higher = more signal.

Chain of Fibroblast growth factor 10 (Homo sapiens) (O15520 whole entry, looked up): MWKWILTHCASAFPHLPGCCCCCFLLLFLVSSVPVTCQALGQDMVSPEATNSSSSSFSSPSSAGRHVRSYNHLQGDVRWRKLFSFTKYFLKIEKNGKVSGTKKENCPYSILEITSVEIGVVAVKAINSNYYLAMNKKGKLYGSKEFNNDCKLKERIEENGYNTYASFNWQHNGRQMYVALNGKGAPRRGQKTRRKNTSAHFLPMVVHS

With `O=C1O[C@@H](c2ccccc2)[C@@H](c2ccccc2)N2[C@@H](c3ccc(O)cc3)[C@]3(C(=O)Nc4ccc(C#CCCO)cc43)[C@@H](C(=O)N3CCN(c4ncccn4)CC3)[C@H]12`, the composite z-score in [1] is 1.54; in [5] it was 1.04; in [7], -0.698; in [8] it was 1.74; in experiment [9], 1.09; in experiment [10] it was -0.257. For the same compound, the composite z-score is 1.64 in [11]; -1.25 in experiment [12]; -1.14 in [13]; 1.4 in experiment [15]; 1.29 in experiment [16]; 0.103 in [17]. Moreover, the composite z-score in experiment [18] is 0.89; in experiment [19], -0.0103; in experiment [20] it was -0.0153. In addition, the z-score in experiment [2] is 2.72 (inactive); in experiment [3] it was 2 (inactive); in experiment [4], 6.45 (inactive); in experiment [6], 2.07 (inactive); in experiment [14] it was -0.116 (inactive).

With `C=CCN1C(=O)[C@]2(CCC(=O)OC(C)(C)C)N=C(c3ccc(OCCCO)cc3)O[C@@H]2c2ccccc21`, the composite z-score amounted to 1.08 in experiment [1]; 2.02 in experiment [5]; 0.128 in experiment [7]; 0.501 in [8]; 0.772 in experiment [9]; 0.401 in experiment [10]. Besides, the composite z-score in experiment [11] was 0.765; in experiment [12], 0.177; in experiment [13] it was 0.947; in experiment [15], -0.184; in [16], 0.298; in experiment [17] it was 0.348. The values for the composite z-score in experiment [18], in experiment [19] and in [20] were 0.635, 0.384 and 1.18, respectively. Also, the z-score in [2] was -2.22 (inactive); in experiment [3], -1.56 (inactive); in [4], 3.46 (inactive); in [6], 1.06 (inactive); in experiment [14] it was -1.82 (inactive).

With `C=CCC(OC(C)=O)[C@@H]1[C@@H](N(Cc2cc3ccccc3o2)C(=O)Cc2ccc(F)cc2)c2cc(OCCCO)ccc2N1C(=O)Cc1ccc2ccccc2c1` (stereo not given in full), the composite z-score in [1] was -0.241; in experiment [5], 0.426; in [7], -0.0736; in experiment [8], 0.129; in experiment [9], -0.413; in experiment [10], -0.185. For the same compound, the composite z-score was -0.255 in experiment [11]; -0.203 in [12]; 0.426 in [13]; -0.108 in [15]; -0.657 in experiment [16]; -0.805 in experiment [17]. The composite z-score is -0.656 in [18], -0.607 in experiment [19] and 0.779 in [20]. The z-score was -0.689 (inactive) in [2]; -0.761 (inactive) in experiment [3]; -0.36 (inactive) in experiment [4]; -1.16 (inactive) in experiment [6]; -0.123 (inactive) in experiment [14].

For `CCOC(=O)C=Cc1cccc(C)c1O`, the composite z-score in [1] was 0.23; in experiment [5], 0.236; in [7], -0.166; in experiment [8], -0.452; in [9] it was -0.0138; in experiment [10] it was -0.099. For the same compound, the composite z-score in experiment [11] was 0.995; in [12], -0.123; in experiment [13], -0.0819; in [15], -0.119; in experiment [16] it was -0.414; in [17] it was 0.069. In addition, the composite z-score in [18] is -0.101; in experiment [19], -0.199; in experiment [20] it was 0.39. For the same compound, the z-score is -19.8 (active) in experiment [2]; -11.5 (active) in [3]; -2.54 (inactive) in [4]; 0.666 (inactive) in experiment [6]; -1.41 (inactive) in [14].

As for `COc1cccc(C)c1NC(=O)O[C@H]1[C@H](OC(=O)Nc2ccccc2-c2ccccc2)[C@H](OC(=O)Nc2ccccc2-c2ccccc2)[C@@H](OC)O[C@@H]1CO`, the composite z-score in experiment [1] was 1.54; in [5], 3.18; in [7], 0.225; in [8] it was 1.14; in experiment [9] it was 1.07; in experiment [10], -0.0824. For the same compound, the composite z-score in experiment [11] came to 0.861; in experiment [12], 0.796; in experiment [13] it was 0.549; in [15] it was 1.18; in experiment [16] it was 1.33; in [17], 0.649. In addition, the values for the composite z-score in experiment [18], in experiment [19] and in [20] were 1.3, 0.717 and 0.729, respectively. In addition, the z-score in [2] was 1.24 (inactive); in experiment [3], 0.671 (inactive); in experiment [4] it was 5.69 (inactive); in [6], 0.0918 (inactive); in experiment [14] it was 0.118 (inactive).
